Screening data: PubChem BioAssay, National Center for Advancing Translational Sciences (NCATS)
BAZ2B inh = qHTS Assay for Inhibitors of BAZ2B; Bromodomain adjacent to zinc finger domain protein 2B (Homo sapiens), Q9UIF8; AlphaScreen BAZ2B-H3K14Ac peptide displacement; Potency, µM (highest dose often 114 µM), without a hit: at the highest dose activity change, negative = inhibition, usual class: inhibitors; hit rate 4.4% among 360,000; AID 504333, 2011; also: % is scaled to controls: 0 for no effect and ±100 for the full control effect; nearly all actives have a fitted effect of over 60% in size
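In this displacement format the biotinylated H3(5-23) peptide acetylated at Lys14 serves as ligand at 50 nM, with BAZ2B at 50 nM in PBS pH 7.4 containing 0.01% Tween-20. Donor and acceptor beads are 10 ug/mL final.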
G9a inh = qHTS Assay for Inhibitors of Histone Lysine Methyltransferase G9a. Histone-lysine N-methyltransferase EHMT2 (Homo sapiens), Q96KQ7. G9a H3K9 monomethylation, AlphaScreen, 2 h. Potency, µM (top dose mostly 102 µM), without a hit: at the highest dose activity, negative = inhibition, most hits filed as inhibitors. hit rate 8.8% among 350,000. AID 504332, 2011; also: % is scaled to controls: 0 for no effect and ±100 for the full control effect; nearly all actives have a fitted effect of over 75% in size
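G9a (20 nM) was preincubated 15 min with compound, then reacted 2 h at room temperature with 500 nM biotin-H3K9 peptide and 20 µM SAM. Monomethyl-H3K9 detected by AlphaScreen using anti-H3K9me1 antibody.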
Sfp PPTase inh = qHTS Assay for Inhibitors of Bacillus subtilis Sfp phosphopantetheinyl transferase (PPTase); 4'-phosphopantetheinyl transferase ffp (Bacillus subtilis), Q9F4F7; Biochemical Sfp PPTase activity, qHTS; Potency, µM, for inactives: largest response in the series, negative = inhibition, actives largely listed as inhibitors; hit rate 3.5% among 310,000; AID 1490, 2009;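 also: the enzyme is Sfp with the accession as filed and its product quenches rhodamine fluorescence; 0% = enzyme reaction without inhibitor and -100% = no enzyme wells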
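Compounds were incubated with enzyme (final 15 nM) for 15 min at room temperature before substrate addition started the reaction. Fluorescence at 525 nm excitation, 598 nm emission was recorded immediately and after 30 minutes.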
HP1b chromo inh = HTS for Inhibitors of HP1-beta Chromodomain Interactions with Methylated Histone Tails; Chromobox protein homolog 1 (Homo sapiens), P83916; AlphaScreen HP1-beta / biotin-H3K9me3 peptide binding; Potency, µM (series often up to 114 µM), inactives show at the top dose activity change, negative = inhibition, usual class: inhibitors; hit rate 0.56% among 390,000; AID 540317, 2011; also: nearly all actives have a fitted effect of over 70% in size
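Compound inhibition of the preformed complex between 50 nM HP1-beta and 50 nM biotinylated H3K9me3 peptide was read by AlphaScreen. Buffer was PBS pH 7.4 with 0.01% Tween-20. Incubations ran 30 min at room temperature, with 10 ug/mL donor/acceptor beads.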
L3MBTL1 block = qHTS Assay for the Inhibitors of L3MBTL1; Potency, µM (titrated, usually from 57.1 µM), without a hit: top-dose activity, negative = inhibition, usual class: inhibitors; AID 485360, 2010; hit rate 0.66% among 230,000; AlphaScreen L3MBTL1–H3K9me1 peptide binding; also: % is scaled to controls: 0 for no effect and ±100 for the full control effect; nearly all actives have a fitted effect of over 60% in size
Target sequence (Q9Y468 whole entry, looked up): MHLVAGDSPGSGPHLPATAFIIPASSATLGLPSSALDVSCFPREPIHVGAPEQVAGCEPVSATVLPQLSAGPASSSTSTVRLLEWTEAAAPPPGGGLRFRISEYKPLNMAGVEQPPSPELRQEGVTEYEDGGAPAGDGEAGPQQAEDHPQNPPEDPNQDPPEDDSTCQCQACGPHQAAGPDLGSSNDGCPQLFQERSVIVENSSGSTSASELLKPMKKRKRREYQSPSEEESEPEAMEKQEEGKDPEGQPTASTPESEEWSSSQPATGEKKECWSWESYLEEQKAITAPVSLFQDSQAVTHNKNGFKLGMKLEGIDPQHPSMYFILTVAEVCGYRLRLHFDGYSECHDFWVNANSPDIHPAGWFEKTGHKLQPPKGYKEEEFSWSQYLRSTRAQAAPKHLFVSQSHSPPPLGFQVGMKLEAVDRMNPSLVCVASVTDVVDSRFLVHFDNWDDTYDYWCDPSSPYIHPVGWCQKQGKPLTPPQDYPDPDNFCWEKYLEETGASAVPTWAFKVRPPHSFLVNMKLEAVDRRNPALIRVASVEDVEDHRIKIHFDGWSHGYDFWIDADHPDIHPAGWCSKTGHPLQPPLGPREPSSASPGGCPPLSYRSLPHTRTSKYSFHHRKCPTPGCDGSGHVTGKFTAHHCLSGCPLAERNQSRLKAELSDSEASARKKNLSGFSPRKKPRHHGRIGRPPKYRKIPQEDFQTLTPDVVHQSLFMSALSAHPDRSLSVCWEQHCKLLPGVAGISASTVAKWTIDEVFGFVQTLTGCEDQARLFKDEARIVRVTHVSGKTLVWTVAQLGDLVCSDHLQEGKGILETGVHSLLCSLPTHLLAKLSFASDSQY
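Displacement of a biotinylated histone H3(1-15) peptide monomethylated at Lys9 (75 nM) from L3MBTL1 (50 nM) was measured by AlphaScreen after a 30 min room-temperature compound incubation; cefsulodin titration served as intraplate control.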
JMJD2A Tudor = qHTS Assay for Inhibitors of JMJD2A-Tudor Domain; Lysine-specific demethylase 4A (Homo sapiens), O75164; AlphaScreen JMJD2A-Tudor / H3K4me3 peptide binding; Potency, µM (series often up to 114 µM), for inactives: at the top dose activity change, negative = inhibition, actives largely listed as inhibitors; hit rate 4.4% among 390,000; AID 504339, 2011; also: % is scaled to controls: 0 for no effect and ±100 for the full control effect; nearly all actives have a fitted effect of over 50% in size
Starred values were filed as active, the others as inactive; [ ] = dose if it differs, or a comment. Sampled rows, rich in hits. Any-hit rate of the full collection: about 12%. Calls follow the shape of the dose curve; as a rule, active = well fitted curve in the direction sought with a large enough effect; inconclusive = small, poorly fitted or top-dose-only effect, or another doubt; inactive = no such curve, though single readings can be large; an effect the other way counts as inactive or inconclusive. Potency is read from the fitted curve at half-maximal effect.

What do the screens show for `COc1ccccc1NC(=S)NCc1ccco1`?
BAZ2B inh: -3%; G9a inh: inconclusive; Sfp PPTase inh: 56µM*; HP1b chromo inh: 13%; JMJD2A Tudor: -23%

What do the screens show for `COC(=O)c1cc(OC)c(OC)cc1NC(=O)c1ccc2c(c1)CCN2S(C)(=O)=O`?
BAZ2B inh: -5%; G9a inh: 1%[59 µM]; HP1b chromo inh: 25%; JMJD2A Tudor: -16%

What do the screens show for `Cc1ccc(N2CCN(C(=O)N3CCOCC3)CC2)cc1C`?
BAZ2B inh: -4%; G9a inh: inconclusive; Sfp PPTase inh: -11%; HP1b chromo inh: 29%; L3MBTL1 block: 4%; JMJD2A Tudor: -13%

What do the screens show for `CCOC(=O)C1=C(c2ccccc2)OC(N)=C(C#N)C1c1ccco1` (centres undefined)?
BAZ2B inh: 5%; G9a inh: 45µM*; Sfp PPTase inh: 1%; HP1b chromo inh: 41%; L3MBTL1 block: -2%; JMJD2A Tudor: -3%

How did FC(F)(F)c1cc(CN2CC3(CCNCC3)C2)cc(C(F)(F)F)c1 do in these assays?
G9a inh: 5%[12.7 µM]; Sfp PPTase inh: 0%

How did O=C(c1ccco1)N1CCN(C(c2ccc(F)cc2)c2nnnn2Cc2cccs2)CC1 (centres undefined) do in these assays?
BAZ2B inh: inconclusive; G9a inh: inconclusive; Sfp PPTase inh: -18%; HP1b chromo inh: 17%; L3MBTL1 block: 6%; JMJD2A Tudor: -35%

Results for CN1CCc2c(n(CC(O)CN(CCO)CCO)c3ccccc23)C1=O (centres undefined) ?
BAZ2B inh: -15%; G9a inh: 35µM*; Sfp PPTase inh: inconclusive; HP1b chromo inh: 50%; L3MBTL1 block: inconclusive; JMJD2A Tudor: -28%

What do the screens show for `COCCn1c(SCc2ccc(Cl)cc2)nc2c1c(=O)[nH]c(=O)n2C`?
HP1b chromo inh: 2%; JMJD2A Tudor: -4%

Results for O=c1ncn(-c2cccc(Cl)c2)c2ccccc12 ?
HP1b chromo inh: 12%; JMJD2A Tudor: -5%

Results for Cc1oc(C)c2c(=O)cc(-c3ccc4c(c3)OCO4)cc(OC(=O)c3cccc(Br)c3)c12 ?
BAZ2B inh: -29%; G9a inh: inconclusive; HP1b chromo inh: 6%; JMJD2A Tudor: -33%

What do the screens show for `Cc1cccc(N(Cc2cc3ccc(C)cc3[nH]c2=O)C(=O)c2ccco2)c1`?
BAZ2B inh: 16%; G9a inh: inconclusive; Sfp PPTase inh: 22µM*; HP1b chromo inh: 18%; L3MBTL1 block: -21%; JMJD2A Tudor: -26%

What do the screens show for `CCOc1ccc(OCCC(=O)OCC(=O)Nc2cc(OCC)c(N3CCOCC3)cc2OCC)cc1`?
BAZ2B inh: inconclusive; G9a inh: 35µM*; HP1b chromo inh: inconclusive; L3MBTL1 block: -14%; JMJD2A Tudor: inconclusive

What do the screens show for `C=CCCCCCCCCC(=O)O`?
G9a inh: 27%[59 µM]; Sfp PPTase inh: 14%

How did Cc1cccc(-n2c(C)cc(/C=C3/C(=N)N4C(c5ccccc5)=CSC4=NC3=O)c2C)c1 do in these assays?
BAZ2B inh: 2%; G9a inh: -6%[59 µM]; Sfp PPTase inh: 13%; HP1b chromo inh: 8%; L3MBTL1 block: 3%; JMJD2A Tudor: -26%

Results for COc1ccccc1NC(=O)c1sc2cccc(Cl)c2c1Cl ?
BAZ2B inh: 2%; G9a inh: -2%[59 µM]; HP1b chromo inh: 28%; JMJD2A Tudor: 5%

What do the screens show for `Cc1cc(C(=O)N/N=C/c2cc(Br)c(Br)o2)n[nH]1`?
BAZ2B inh: -26%; G9a inh: 10µM*; Sfp PPTase inh: inconclusive; HP1b chromo inh: -2%; JMJD2A Tudor: inconclusive
